In the supplement of paper PMC10849652 one finds log2 fold change data, which are given here for 24 targets.

About 7,900 targets were measured; listed, in parts, are those with a hit and a random draw of the rest. About 0.6% of all pairs of compound and target were hits. A number with no mark means an inactive call.

Chain of UniProt Q15004 (Q15004 whole entry, looked up): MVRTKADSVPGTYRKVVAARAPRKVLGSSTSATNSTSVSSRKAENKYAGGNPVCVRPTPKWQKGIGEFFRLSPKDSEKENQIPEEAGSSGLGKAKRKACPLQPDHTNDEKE
Chain of UniProt P53609 (P53609 whole entry, looked up): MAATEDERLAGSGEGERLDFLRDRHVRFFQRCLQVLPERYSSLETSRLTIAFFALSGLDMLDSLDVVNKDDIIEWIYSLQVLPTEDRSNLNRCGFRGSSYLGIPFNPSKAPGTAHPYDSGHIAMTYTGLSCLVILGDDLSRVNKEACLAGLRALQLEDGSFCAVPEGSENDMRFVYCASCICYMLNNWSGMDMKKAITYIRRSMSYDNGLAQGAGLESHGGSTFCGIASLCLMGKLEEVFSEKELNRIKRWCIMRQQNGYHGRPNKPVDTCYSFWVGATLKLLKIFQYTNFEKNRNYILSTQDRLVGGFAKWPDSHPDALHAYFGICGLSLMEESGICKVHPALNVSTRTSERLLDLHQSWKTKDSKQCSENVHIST
Chain of UniProt P06737 (P06737 whole entry, looked up): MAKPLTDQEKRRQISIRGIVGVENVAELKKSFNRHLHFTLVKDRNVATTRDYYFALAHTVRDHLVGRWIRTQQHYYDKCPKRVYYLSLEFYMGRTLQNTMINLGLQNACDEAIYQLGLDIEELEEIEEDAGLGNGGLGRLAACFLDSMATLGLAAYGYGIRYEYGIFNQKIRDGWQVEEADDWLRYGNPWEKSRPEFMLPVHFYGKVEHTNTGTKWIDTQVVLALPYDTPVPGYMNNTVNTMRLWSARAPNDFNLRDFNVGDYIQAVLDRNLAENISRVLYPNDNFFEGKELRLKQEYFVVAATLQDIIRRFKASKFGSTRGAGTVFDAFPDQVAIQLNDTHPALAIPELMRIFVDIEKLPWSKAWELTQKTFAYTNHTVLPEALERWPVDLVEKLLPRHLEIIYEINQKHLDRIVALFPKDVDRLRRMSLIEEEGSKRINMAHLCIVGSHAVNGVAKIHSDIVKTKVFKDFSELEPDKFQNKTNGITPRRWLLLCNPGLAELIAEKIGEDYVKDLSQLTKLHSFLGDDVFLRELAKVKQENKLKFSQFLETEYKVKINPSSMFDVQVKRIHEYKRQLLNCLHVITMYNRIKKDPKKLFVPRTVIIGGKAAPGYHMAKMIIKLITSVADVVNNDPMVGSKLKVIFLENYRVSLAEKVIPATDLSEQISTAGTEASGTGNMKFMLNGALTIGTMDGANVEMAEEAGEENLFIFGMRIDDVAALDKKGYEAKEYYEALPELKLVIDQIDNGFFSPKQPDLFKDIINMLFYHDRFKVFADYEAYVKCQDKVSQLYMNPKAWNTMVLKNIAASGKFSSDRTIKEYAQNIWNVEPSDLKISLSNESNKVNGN
Chain of UniProt Q9Y5Y5 (Q9Y5Y5 whole entry, looked up): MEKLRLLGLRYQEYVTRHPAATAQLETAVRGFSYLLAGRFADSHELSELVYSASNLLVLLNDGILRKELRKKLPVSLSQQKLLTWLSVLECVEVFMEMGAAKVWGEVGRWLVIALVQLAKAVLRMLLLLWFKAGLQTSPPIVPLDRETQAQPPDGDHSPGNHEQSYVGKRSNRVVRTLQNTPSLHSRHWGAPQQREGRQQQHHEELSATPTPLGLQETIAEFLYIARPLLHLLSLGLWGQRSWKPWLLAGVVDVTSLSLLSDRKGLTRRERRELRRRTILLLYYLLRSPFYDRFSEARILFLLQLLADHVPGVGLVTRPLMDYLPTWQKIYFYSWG
Chain of UniProt Q16822 (Q16822 whole entry, looked up): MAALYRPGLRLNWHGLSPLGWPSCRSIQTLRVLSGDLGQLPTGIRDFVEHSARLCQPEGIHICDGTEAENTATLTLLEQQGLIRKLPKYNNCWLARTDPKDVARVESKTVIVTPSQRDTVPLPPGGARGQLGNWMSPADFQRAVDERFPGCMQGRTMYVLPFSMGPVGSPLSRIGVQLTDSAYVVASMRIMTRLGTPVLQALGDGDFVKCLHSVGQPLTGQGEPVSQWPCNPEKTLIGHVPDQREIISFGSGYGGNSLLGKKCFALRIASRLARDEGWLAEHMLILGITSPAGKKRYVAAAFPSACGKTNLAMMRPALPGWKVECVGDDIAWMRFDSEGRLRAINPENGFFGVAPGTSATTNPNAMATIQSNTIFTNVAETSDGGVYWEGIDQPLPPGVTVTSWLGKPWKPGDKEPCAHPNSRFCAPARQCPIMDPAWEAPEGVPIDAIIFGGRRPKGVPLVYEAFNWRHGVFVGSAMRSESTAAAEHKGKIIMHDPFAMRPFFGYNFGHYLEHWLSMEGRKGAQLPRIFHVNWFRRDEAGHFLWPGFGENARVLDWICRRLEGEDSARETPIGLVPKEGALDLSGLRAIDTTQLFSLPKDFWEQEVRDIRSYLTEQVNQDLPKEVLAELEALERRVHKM
Chain of UniProt Q01970 (Q01970 whole entry, looked up): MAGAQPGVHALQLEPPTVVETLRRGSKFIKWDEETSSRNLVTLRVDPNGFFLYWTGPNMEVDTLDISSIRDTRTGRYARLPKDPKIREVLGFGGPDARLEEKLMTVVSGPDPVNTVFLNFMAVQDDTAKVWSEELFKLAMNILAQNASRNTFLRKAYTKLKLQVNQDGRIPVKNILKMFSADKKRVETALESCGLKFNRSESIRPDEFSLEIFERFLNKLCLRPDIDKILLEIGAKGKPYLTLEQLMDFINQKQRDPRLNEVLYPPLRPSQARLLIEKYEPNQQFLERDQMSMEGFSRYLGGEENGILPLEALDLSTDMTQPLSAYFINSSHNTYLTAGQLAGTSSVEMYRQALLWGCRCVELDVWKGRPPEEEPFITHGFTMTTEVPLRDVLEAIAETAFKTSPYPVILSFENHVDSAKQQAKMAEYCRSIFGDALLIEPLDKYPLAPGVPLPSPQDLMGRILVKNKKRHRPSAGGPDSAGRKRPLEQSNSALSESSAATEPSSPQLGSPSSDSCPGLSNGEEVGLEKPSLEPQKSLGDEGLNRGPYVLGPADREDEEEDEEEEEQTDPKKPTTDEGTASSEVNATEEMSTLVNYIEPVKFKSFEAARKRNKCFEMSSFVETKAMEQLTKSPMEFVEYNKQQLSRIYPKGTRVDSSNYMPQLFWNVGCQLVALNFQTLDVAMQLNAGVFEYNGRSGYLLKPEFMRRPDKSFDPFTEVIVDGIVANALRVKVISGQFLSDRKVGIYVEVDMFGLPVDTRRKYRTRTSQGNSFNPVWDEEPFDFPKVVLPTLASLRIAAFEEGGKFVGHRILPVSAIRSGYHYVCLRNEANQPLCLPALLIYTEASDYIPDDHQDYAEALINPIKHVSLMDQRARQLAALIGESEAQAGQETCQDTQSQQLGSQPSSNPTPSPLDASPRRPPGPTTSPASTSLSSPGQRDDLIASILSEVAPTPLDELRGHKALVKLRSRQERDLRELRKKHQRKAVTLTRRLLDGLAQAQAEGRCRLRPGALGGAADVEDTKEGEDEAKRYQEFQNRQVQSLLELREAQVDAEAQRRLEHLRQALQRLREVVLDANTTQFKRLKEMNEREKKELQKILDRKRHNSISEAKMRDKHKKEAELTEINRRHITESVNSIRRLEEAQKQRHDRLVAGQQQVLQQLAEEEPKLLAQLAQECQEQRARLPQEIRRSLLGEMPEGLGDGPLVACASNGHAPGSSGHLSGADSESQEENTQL
Chain of UniProt P49642 (P49642 whole entry, looked up): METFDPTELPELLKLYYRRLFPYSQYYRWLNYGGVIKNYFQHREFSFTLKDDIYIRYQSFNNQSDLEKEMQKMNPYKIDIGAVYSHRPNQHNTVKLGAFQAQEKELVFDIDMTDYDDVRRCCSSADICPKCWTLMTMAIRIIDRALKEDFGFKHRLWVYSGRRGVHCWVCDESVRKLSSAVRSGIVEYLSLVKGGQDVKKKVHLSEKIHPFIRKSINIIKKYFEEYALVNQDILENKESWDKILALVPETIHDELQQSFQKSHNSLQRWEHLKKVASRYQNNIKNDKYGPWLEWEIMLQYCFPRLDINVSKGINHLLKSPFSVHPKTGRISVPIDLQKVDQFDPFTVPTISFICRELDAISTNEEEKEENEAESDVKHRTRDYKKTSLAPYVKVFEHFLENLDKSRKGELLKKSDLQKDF
Chain of UniProt Q9UG56 (Q9UG56 whole entry, looked up): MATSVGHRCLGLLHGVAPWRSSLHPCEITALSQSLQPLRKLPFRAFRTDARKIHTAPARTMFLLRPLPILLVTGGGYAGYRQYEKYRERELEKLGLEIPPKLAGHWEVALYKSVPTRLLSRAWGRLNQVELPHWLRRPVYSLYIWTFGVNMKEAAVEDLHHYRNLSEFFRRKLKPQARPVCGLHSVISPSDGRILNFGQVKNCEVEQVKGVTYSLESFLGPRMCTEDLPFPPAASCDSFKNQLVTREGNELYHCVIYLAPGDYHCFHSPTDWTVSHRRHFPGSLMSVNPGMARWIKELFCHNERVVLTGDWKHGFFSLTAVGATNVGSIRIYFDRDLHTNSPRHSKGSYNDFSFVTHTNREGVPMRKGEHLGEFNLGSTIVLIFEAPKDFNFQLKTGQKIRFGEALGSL
Chain of UniProt Q15365 (Q15365 whole entry, looked up): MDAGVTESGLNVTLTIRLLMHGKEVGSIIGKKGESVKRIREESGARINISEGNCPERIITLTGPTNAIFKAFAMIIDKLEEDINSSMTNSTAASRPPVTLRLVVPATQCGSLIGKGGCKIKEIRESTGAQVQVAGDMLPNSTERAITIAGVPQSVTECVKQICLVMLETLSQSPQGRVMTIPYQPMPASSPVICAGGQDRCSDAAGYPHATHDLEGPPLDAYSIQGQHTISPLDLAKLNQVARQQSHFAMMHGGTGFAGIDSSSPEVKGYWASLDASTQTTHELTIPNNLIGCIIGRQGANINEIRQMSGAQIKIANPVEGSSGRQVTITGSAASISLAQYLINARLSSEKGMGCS
Chain of UniProt Q9Y2Y1 (Q9Y2Y1 whole entry, looked up): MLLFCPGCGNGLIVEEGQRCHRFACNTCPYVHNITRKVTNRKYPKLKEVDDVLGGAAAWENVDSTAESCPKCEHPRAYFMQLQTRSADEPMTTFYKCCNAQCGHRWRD

Compound in the experiment: CN1CC[C@H](c2c(O)cc(O)c3c(=O)cc(-c4ccccc4Cl)oc23)[C@H](O)C1 [alvocidib]
Briefly: log2 fold change, soluble protein after heating vs DMSO (PISA); higher = thermal stabilisation; K562 cells, 10 uM, 30 min; active = over 0.2 and 3.5 SD of the protein, either way, in both replicates (recomputed). In a few lines:
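Values are thermal stability changes relative to control samples and are taken from duplicates. They are stated as log2 fold changes. Before quantification by TMTpro 16plex LC-MS/MS with equalised channel sums, K562 cells at 2×10^6 cells/mL were treated with 10 μM compound for 30 min, heated in aliquots for 3 min across 48°C-58°C, pooled, extracted in PBS with 0.5% NP-40 at 4°C, and centrifuged at 21,000xg for 90 min to give the soluble supernatant.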
For PYGB (UniProt P11216), the log2 fold change was 0.153. Turning to PLCB3 (UniProt Q01970), the log2 fold change was -0.02.

Take POLR2M (UniProt P0CAP2): the log2 fold change was 0.123.

Turning to PEX16 isoform 2 (UniProt Q9Y5Y5), the log2 fold change was -0.141. As to PTPA (UniProt A6PVN8), the log2 fold change was 0.034.

In the case of PARN (UniProt O95453), the log2 fold change was -0.118. As for PKM (UniProt P14618), the log2 fold change is 0. For the target PRIM1 (UniProt P49642), the log2 fold change is -0.007. As to PCK2 (UniProt Q16822), the log2 fold change is -0.113. For the target POLR2G (UniProt P62487), the log2 fold change is 0.328 (active). The figure for PTDSS1 (UniProt P48651) is 0.129; for PHKA2 (UniProt P46019) it is -0.088. As to PISD (UniProt Q9UG56), the log2 fold change is 0. For PIP4P1 isoform 2 (UniProt Q86T03), the log2 fold change is 0.066. On to PGGT1B (UniProt P53609), for which the log2 fold change was -0.014.

Take PCLAF (UniProt Q15004): the log2 fold change is 0.138.

Regarding POLR3K (UniProt Q9Y2Y1), the log2 fold change was 0.038.

POLR2K (UniProt P53803): the log2 fold change was 0.14. Then PCBP1 (UniProt Q15365), with -0.119; and PCNT (UniProt O95613), with 0.067; and PTGR2 (UniProt Q8N8N7), with 0.015. Then PLIN2 (UniProt Q99541), with 0.01; and PDCD6 (UniProt O75340), with -0.003; and PYGL (UniProt P06737), with 0.097.
